Test results from the supplement of paper PMC6555819.

Legend:
Experiment in all cases: PBM binding z-score (relative to random genomic background probes); higher = stronger binding; sequences stand for … in GC…GCGATTGACAGCGTAGAATGAAGG
[1] = tested on: RARb homodimer (NR concentration 270 nM)
Procedure, shortened: (§1)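 Custom Agilent 4×180K protein-binding microarrays carried double-stranded probes. Their 34-nt variable regions held direct-repeat seeds, single-nucleotide variants, half-site ablations and random human genomic background sequences. Arrays were incubated 1 h with ligand-free nuclear receptor dimers in PBS pH 7.4, 2% milk, 0.02% Triton X-100, 1 mM DTT, 0.2 mg/mL BSA and 0.4 mg/ml salmon testes DNA. Antibodies against each partner (one per run) detected binding, and scanned fluorescence was regression-normalized. Binding z-scores use random background probes as reference.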

[2] = tested on: RARg:RXRa (NR concentration 270 nM, RXRa partner concentration 90 nM)
Procedure, shortened: as §1

[3] = tested on: RARg homodimer (NR concentration 270 nM)
Procedure, shortened: as §1

[4] = tested on: RXRa DBDmut IVT, anti-RXR (DBD mutation: RXRa K156A/R161A, NR concentration 90 nM)
Procedure, shortened: as §1

[5] = tested on: RXRa homodimer (NR concentration 180 nM)
Procedure, shortened: as §1

[6] = tested on: THRa:RXRa (NR concentration 90 nM, RXRa partner concentration 90 nM)
Procedure, shortened: as §1

[7] = tested on: THRa homodimer (NR concentration 90 nM)
Procedure, shortened: as §1

[8] = tested on: VDR homodimer (NR concentration 270 nM)
Procedure, shortened: as §1

Row | Sequence | PBM binding z-score [1] | PBM binding z-score [2] | PBM binding z-score [3] | PBM binding z-score [4] | PBM binding z-score [5] | PBM binding z-score [6] | PBM binding z-score [7] | PBM binding z-score [8]
1 | TTACCAAGGTGAGCTGAGGTCGTTGATCCAACTC | 1.78 | 1.24 | 1.11 | 0.206 | 1.53 | 4.79 | 1.88 | 2.5
2 | TCATATGGGTAAACAGGTGAAAGTCCGTAAGTTA | 0.47 | 0.0718 | -0.135 | 0.95 | 0.566 | 0.434 | -0.368 | -0.103
3 | AGAACGCGGGCACGCTGAGTTGATAGCAGAGTAG | -0.459 | 0.0245 | 0.351 | -0.368 | 0.141 | -0.476 | -1.01 | 0.0842
4 | TCTTGTAGATCAGCAGGTTACGAAAGCTGGCCAA | 0.128 | -0.124 | -0.187 | 0.505 | 0.318 | 0.29 | -0.291 | -0.293
5 | ATCTCTAGGTAAGACTCAGTTAAGTGAAGAACGC | 0.172 | 0.0663 | 0.313 | 0.443 | 0.197 | 0.607 | 0.783 | 0.377
6 | CGAACTAGGTCATTGACAGTACAGTGAATAGTAA | 2.62 | 3.89 | 4.03 | 2.62 | 2.48 | 2.48 | 0.979 | 0.986
7 | ACTAGTTGGTCAGCTGAGGTCACAAACAATTCGG | 4.02 | 3.8 | 3.86 | 0.835 | 3.71 | 5.04 | 4.45 | 3.58
8 | GCAGACAGGGGAAACGCAGGTAACTCAGGGTGGC | -0.497 | -0.368 | -0.487 | -0.47 | -0.164 | 0.986 | -0.308 | -0.688
9 | ATATGTAGGTTATCGGGTCATCCAGTTTGCGCAT | 3.46 | 3.7 | 2.8 | 1.33 | 3.78 | 3.68 | 3.07 | 3.89
10 | TAACCAAGGTGAAAGGTCGTTGATGCACGCCTTG | 2.82 | 4.47 | 2.52 | 0.794 | 6.28 | 3.33 | 0.878 | 1.5
11 | GATACAGGGTCAGCTAGGGGCCAGAGTATGGAAA | 3.52 | 6.94 | 4.94 | 1.25 | 4.43 | 3.62 | 0.639 | 0.774
12 | TGAATGAGGTTAAAGATCAGGGACCGTGGCGTCG | 0.662 | 2.38 | 0.948 | 0.631 | 3.61 | 2.39 | 0.453 | 0.608
13 | TAGCCTAGGTCAGATCCGGCCAGTATACGCTATA | 2.26 | 2.41 | 3.5 | -0.288 | 1.41 | 3.4 | 0.0339 | -0.271
14 | ATATGTTGGTTACATCCGGGTCATTCAGGCTATG | 2.54 | 1.79 | 1.29 | 0.674 | 2.18 | 3.16 | 2.45 | 2.26
15 | ACTATTAGTTGACTTAAGGCAACCGATACGACGC | 0.11 | 0.623 | 0.592 | 0.8 | 0.347 | 2.4 | 0.592 | 0.124
16 | ATCGAAAGGTCGTGAGGTGATTATACAGAAAGGC | 2.49 | 4.47 | 3.99 | 1.6 | 5.42 | 3.17 | 1.15 | 1.07
17 | TCTATTAGTTGATTAGGGCAACCCAAACAGCGGA | 0.891 | 0.877 | 0.646 | 1.04 | 0.612 | 0.77 | 0.499 | 0.49
18 | ACTAGCAGGCAAAGGGTCACTCAAGATTAGTCCG | 3.87 | 3.98 | 3.89 | 0.88 | 4.31 | 2.58 | 0.198 | 1.57
19 | AGATGTAGGTTAGCTGGGGTCATTCAGACTAGGC | 3.53 | 3.96 | 2.72 | 1.78 | 5.24 | 5.05 | 3.03 | 4.8
20 | ACTCGGAGGACAAAGGTCAGAGGTACGCCAGTGA | 4.58 | 5.98 | 5.03 | 0.647 | 5.39 | 3.49 | 0.633 | 1.68
21 | TCAGAGAGGTGAAGGTAACTCAGGTACGCAGTCG | 1.34 | 1.54 | 1.36 | 1.31 | 1.85 | 2.04 | 0.401 | 0.316
22 | TAGGCTAGGTCATGCGGGCCAGTATAGTGTCGGC | 3.1 | 3.73 | 4.44 | 0.47 | 3.14 | 2.77 | 0.748 | 0.519
23 | TCCAGTTGGTCACGGAGGTCACACACGACGGGTA | 4.6 | 4.87 | 4.79 | 1.11 | 4.8 | 3.84 | 2.09 | 2.65
24 | TCATATAGGTAAATGCTCGGTGAAAGTCCGATCT | 0.197 | 0.387 | 0.081 | 1.45 | 0.76 | 0.193 | 0.208 | 0.375
25 | TCATATAGGTAAAGGTGAAATTCGAACGATATGA | 1.3 | 1.56 | 1.28 | 0.746 | 2.19 | 1.37 | -0.553 | -0.144
26 | TCGAGTAGGTTAGTCGGGGCATGCAGCCAACATA | 0.498 | -0.0315 | -0.00519 | 0.0884 | 0.113 | 0.978 | -0.26 | -0.157
27 | CCTACTGGGCCAAAAAGGTCACTGATGCCGATAA | 4.56 | 4.77 | 4.86 | 0.0179 | 4.83 | 3.07 | 0.702 | 1.53
28 | GATACAGGGTCAGCTAGAGGCCAGAGTATGGAAA | 3.39 | 6.67 | 4.67 | 1.4 | 4.36 | 3.08 | 0.503 | 0.622
29 | TCTATTAGTTGAATGGCAACCGACGAGTCCGTTT | 0.038 | 0.299 | 0.139 | 1.73 | 0.383 | -0.116 | 0.299 | 1.28
